Screening data: PubChem BioAssay, National Center for Advancing Translational Sciences (NCATS)
CtBP-E1A inh – inhibitors of CtBP/E1A interaction | activity change, % (no concentration beside the values) | AID 651724 | 340,000 compounds, 0.49% hits | AlphaScreen GST-E1A/His-CtBP binding, 1536-well; hits give low values; in the data active means activity change below about -65%; inconclusive means mostly about -30% to -63%
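Steps: dispense buffer (Tris pH 8.0, NaCl 300 mM, TCEP 1 mM, BSA, Tween 20); add 5X protein mix (GST-E1A, His-CtBP, 125 nM each); pin 23 nL compound; 2 h at 37 °C, dark; add 5X beads (50 ug/mL); 1 h; read.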
CBFb-RUNX1 inh – inhibitors of human CBF-beta and RUNX1 interaction | Potency, µM (top dose mostly 59.8 µM), most hits filed as inhibitors | 230,000 tested, under 10 active | AlphaScreen CBFb-His/RUNX1-biotin binding, biochemical | Q01196+Q13951
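His-tagged CBF-beta and biotinylated RUNX1 (30 nM each) were premixed 20 min at room temperature, exposed to compound for 15 min, then given nickel-chelate and streptavidin AlphaScreen beads (50 ng each). After 90 min, AlphaScreen signal was read.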
MBNL1 CUG block – inhibitors of human MBNL1 binding to CUG repeat RNA | 280,000 compounds, 0.036% hits | AID 2675 | Q9NR56 | TR-FRET MBNL1-His/biotin-(CUG)12 binding, 665/545 ratio | Potency, µM (doses to about 57.5 µM), hits mostly inhibitors; active means well fitted inhibition curve with a large enough effect in the signal ratio, with a control signal flat, not every such curve was filed as active; inconclusive means small, poorly fitted or top-dose-only effect, or effect the other way, or a change in a side signal; inactive means no such curve, though single readings can be large or run the other way; the % refers to the signal ratio
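Compounds (final 92 nM to 58 uM) are added to His-tagged MBNL1 and biotin-(CUG)12, then terbium anti-His antibody and streptavidin-XL665 (5 nM final). After 60 min at room temperature, the 665/545 nm ratio is read.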
RORgamma inh – ROR gamma (mouse) transcription inhibition | 310,000 compounds, 5.4% hits | Potency, µM (doses to about 53.6 µM), actives largely listed as inhibitors | P51450 | Drosophila S2 Gal4-RORgamma UAS-luciferase reporter, 20 h; further: nearly all actives have a fitted effect of over 60% in size
Target sequence (P51450 whole entry, looked up, the tested form may be a part): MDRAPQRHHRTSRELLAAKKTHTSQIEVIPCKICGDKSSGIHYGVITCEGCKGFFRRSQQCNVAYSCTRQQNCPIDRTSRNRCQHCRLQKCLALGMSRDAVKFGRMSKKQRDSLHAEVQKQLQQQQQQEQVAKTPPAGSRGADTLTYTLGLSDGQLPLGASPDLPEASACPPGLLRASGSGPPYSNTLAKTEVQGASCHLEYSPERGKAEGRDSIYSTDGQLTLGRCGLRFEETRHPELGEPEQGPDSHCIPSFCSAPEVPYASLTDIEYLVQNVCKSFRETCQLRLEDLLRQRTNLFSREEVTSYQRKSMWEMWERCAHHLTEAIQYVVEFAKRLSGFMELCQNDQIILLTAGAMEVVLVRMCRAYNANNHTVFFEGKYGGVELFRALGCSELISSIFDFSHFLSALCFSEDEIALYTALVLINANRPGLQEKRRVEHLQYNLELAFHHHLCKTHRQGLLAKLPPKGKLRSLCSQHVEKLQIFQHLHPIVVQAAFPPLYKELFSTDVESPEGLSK
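Using a luciferase readout, inhibitors were identified by reduced reporter activity in Drosophila cells coexpressing a copper-inducible Gal4–ROR gamma fusion and UAS-driven Photinus luciferase, incubated 20 hr after 700 uM copper sulfate.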
Gal4-VP16 FLuc – inhibits Gal4-VP16 luciferase reporter, ROR gamma counter-screen; Drosophila S2 Gal4-VP16 UAS-luciferase, luminescence, 20 h; Potency, µM (series often up to 53.6 µM), hits mostly inhibitors; 310,000 compounds, 3.5% hits; AID 2546;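 further: Gal4-VP16 expression switched on by copper sulfate through the metallothionein promoter; nearly all actives have a fitted effect of over 50% in size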
Six1-Eya2 inh – blocks human Six1 binding to Eya2. Q15475+O00167. AlphaScreen GST-Six1/His-Eya2 binding, biochemical; hits give low values. activity change, % (no concentration beside the values). 360,000 compounds, 0.56% hits. AID 651725; in the data active means activity change below about -65%; inconclusive means mostly about -30% to -63%
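AlphaScreen luminescence read after one hour at 37 °C in darkness. Pin-transferred compounds met GST-Six1 and His-Eya2 protein (5X stock 250 nM/500 nM) plus glutathione donor and Ni-chelate acceptor beads (5X, 50 ug/mL).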
A number is an active result; - = inactive; ? = inconclusive; . = not tested or not shown; [ ] = dose if it differs, or a comment. Sampled rows, rich in hits. Any-hit rate of the full collection: about 5.5%. Unless noted, the call rests on the fitted dose curve; in most records, active means well fitted curve in the direction sought with a large enough effect; inconclusive means small, poorly fitted or top-dose-only effect, or another doubt; inactive means no such curve, though single readings can be large; an effect the other way counts as inactive or inconclusive.

SMILES	CtBP-E1A inh	CBFb-RUNX1 inh	MBNL1 CUG block	RORgamma inh	Gal4-VP16 FLuc	Six1-Eya2 inh
COc1ccc(S(=O)(=O)c2ccc(OC)cc2)cc1	-	-	-	-	-	-
O=[N+]([O-])c1ccccc1/C=C/C=N/n1c(-c2ccccc2)n[nH]c1=S	-	?	?	6.3µM	-	-
Cc1cccc(CNc2ccnc(-c3ccccc3Cl)n2)c1	.	.	.	-	-	.
CC(Sc1nnc(-c2ccncc2)n1C)C(=O)Nc1ccc(N2CCOCC2)cc1 (configuration not stated)	-	.	.	.	.	-
C[C@H]1CN(C2CCCCC2)C(=O)[C@@H]1CC(=O)Nc1ccc(Br)cc1	-	.	.	.	.	-
CCNc1ncc2nc(CCc3ccccc3)c(=O)n(Cc3ccc(F)cc3)c2n1	.	.	.	-	-	.
COc1ccc(NC(=O)c2cc3cc(OC)ccc3oc2=O)cc1	-	.	.	.	.	-
NCCCC[C@H](N)C(=O)N[C@@H](CCCN=C(N)N)C(=O)N1CCC[C@H]1C(=O)N1CCC[C@H]1C(=O)NCC(=O)N[C@@H](Cc1ccccc1)C(=O)N[C@@H](CO)C(=O)N1CCC[C@H]1C(=O)N[C@@H](Cc1ccccc1)C(=O)O	.	-	.	-	-	.
O=C(NCC(c1ccco1)N1CCCCC1)c1cnc(Cl)c(Cl)c1 (configuration not stated)	-	.	.	.	.	-
Cc1ccc(Nc2nc(CSc3n[nH]c(N)n3)cs2)cc1	-	-	-	12.6µM	-	-
O=C(N/N=C/C1CC=CCC1)c1cc(Br)ccc1O (configuration not stated)	-	-	-	?	?	-
Cc1cc(Cl)n2c(nc3cc(F)c(F)cc32)c1C#N	-	-	-	4.5µM	7.1µM	-
CS(=O)(=O)c1cnc2c(-c3ccsc3)cnn2c1N	-	-	-	?	-	-
CCCCCCCC(=O)O[C@H](CC(=O)O)C[N+](C)(C)C	.	-	.	-	-	.
CCC(C)c1ccccc1NC(=S)NC(=O)c1ccco1 (configuration not stated)	-	.	-	3.55µM	3.16µM	-
Cc1ccc(S(=O)(=O)N2C(=O)CCC2C(=O)O/N=C(\N)c2cccc([N+](=O)[O-])c2)cc1 (configuration not stated)	-	.	?	-	-	-
c1ccc(-c2cn3nc(-c4ccccc4)sc3n2)cc1	-	.	.	.	.	-
C=CCn1c(-c2cccs2)nc2ccccc21	-	-	-	-	-	-
CCOc1ccc2nc(SC3CC(=O)N(c4ccc(C)cc4)C3=O)sc2c1 (configuration not stated)	-	-	-	-	-	-
Cn1c(=O)c2cc(NC(=O)CCc3cccnc3)ccc2n1Cc1cccc(C(F)(F)F)c1	-	.	.	.	.	-
O=C(Cc1c[nH]c2ccccc12)N/N=C/c1ccccc1O	.	-	.	2.2µM	10µM	-
Cc1cc(=O)oc2c(C)c(OCC(=O)NCCCN3CCOCC3)ccc12	-	.	-	-	-	-
O=C(N/N=C/c1cc(Br)cc(Br)c1O)c1cccc(S(=O)(=O)N2CCOCC2)c1	-94	-	-	-	-	-70
O=C(O)CCn1cc(/C=C/C(=O)c2ccc(Cl)cc2)c(-c2ccc(Br)cc2)n1	-	-	-	7.1µM	?	-
Cc1cc(-c2nnc(SCC(=O)Nc3nc(-c4ccc(Cl)cc4)cs3)o2)no1	-	-	-	14.1µM	?	-
SMILES	CtBP-E1A inh	CBFb-RUNX1 inh	MBNL1 CUG block	RORgamma inh	Gal4-VP16 FLuc	Six1-Eya2 inh
CCN(CC)CC(=O)Nc1sc(C)cc1C(=O)c1ccccc1	-	.	-	7.1µM	?	?
COc1ccc(-c2nnc(SCC(=O)c3ccc(O)cc3O)o2)cc1	-	.	-	5.6µM	?	-
O=C(COc1cccc(C(F)(F)F)c1)Nc1nnc(C2CC2)s1	-	.	.	.	.	-
O=C(NC(=S)Nc1ccc(F)cc1)C1CCCCC1	-	.	-	8.9µM	10µM	-
COCCn1c(=O)c(-c2ccc(Cl)cc2)nc2cnc(Nc3ccccc3)nc21	.	.	.	-	-	.
COC(=O)[C@H]1C[C@@]2(O)CN(S(=O)(=O)c3ccc(C)cc3)C[C@@]2(OC(=O)Nc2c(C)noc2C)C[C@H]1C(=O)OC	-	.	.	.	.	-
Cc1ccc(CCNC(=O)C2CCC(=O)N(Cc3cccc(F)c3)C2)cc1 (configuration not stated)	-	.	-	-	-	-
Cc1ccccc1-c1cnc(C(O)c2c(C)cccc2C)[nH]1 (configuration not stated)	-	.	.	.	.	?
CCC(Sc1ccccn1)C(=O)Nc1cccc([N+](=O)[O-])c1 (configuration not stated)	-	-	-	16µM	?	-
Cc1cc(C)cc(NC(=S)Nc2ccccn2)c1	-	-	-	1.1µM	4.5µM	-
CC1(C)CC(=O)C=C(NNC(=O)c2ccccc2O)C1	-	-	-	12.6µM	11.2µM	-
Cc1csc(Nc2cccc3ccccc23)n1	-	-	-	?	-	-
COc1ccc(-c2nc3c(c4c2C[C@H](c2ccccc2)OC4)CN(C(=O)N[C@@H](C)c2ccccc2)CC3)c(C)c1	.	-[13.1 µM]	.	.	.	.
CCOC(=O)C/C(=N\Nc1ncnc2ccccc12)c1ccccc1	-	.	-	6.3µM	6.3µM	-
CCOC(=O)C1(Cc2ccc(OC)cc2)CCN(S(C)(=O)=O)CC1	-	-	-	-	-	-
COc1ccc(-c2cc(C(=O)NC3=NCCS3)c3ccccc3n2)cc1OC	-	-	-	?	-	-
CC(=O)Nc1cccc(-c2cn3ccccc3n2)c1	-	-	-	-	-	-
CC(C)C[C@H](NC(=O)c1[nH]cnc1C(=O)N[C@@H](C)c1ccccc1)C(=O)OCc1ccccc1	.	-	-	?	?	-
N#Cc1ccc(/C=C/C(=O)c2cccnc2)cc1	.	-	-	7.9µM	?	-
S=c1[nH]nc(COc2ccccc2)n1/N=C/c1ccc(Br)cc1	.	.	-	?	-	-
COc1ccc(NC(=S)NCCc2c[nH]c3ccc(OC)cc23)c(OC)c1	-	-	-	14µM	?	-
Cc1ccsc1/C=N/n1c(-c2cc(-c3ccccc3)n[nH]2)n[nH]c1=S	-	-	.	2.8µM	?	-
COc1cccc(/C=N/NC(=S)Nc2cccc(S(=O)(=O)N(C)C)c2)c1	-	-	-	1.6µM	4.5µM	-
CC(=O)N1CCc2cc(S(=O)(=O)Nc3cccc(C(F)(F)F)c3)ccc21	-	-	-	?	5µM	-
CC/C(=N\Nc1ccccc1[N+](=O)[O-])c1ccc(O)cc1	-71	.	?	-	-	?
SMILES	CtBP-E1A inh	CBFb-RUNX1 inh	MBNL1 CUG block	RORgamma inh	Gal4-VP16 FLuc	Six1-Eya2 inh
COc1ccc(/C=C/C(=O)O/N=C(\N)c2ccccn2)cc1OC	-73.1	.	.	.	.	-
O=C(NNC(=S)NC(=O)c1ccccc1[N+](=O)[O-])c1ccccc1[N+](=O)[O-]	-	-	?	-	-	-
Cc1ccc(C(=O)OCC(=O)c2c[nH]c3ccccc23)cc1S(=O)(=O)N1CCOCC1	-	.	.	.	.	-
CCOC(=O)C(C)Sc1nc2c(c(-c3cccs3)c1C#N)CCC2 (configuration not stated)	-	-	.	?	25µM	-
Cc1ccc(F)cc1NC(=O)CSc1n[nH]c(N)n1	-	.	.	.	.	-
CCN1CNC(=S)N(CCc2ccccc2)C1	-	-	-	8.91µM	12.6µM	-
O=C(O)/C=C\C(=O)Nc1ccccc1C(=O)N1CCC(O)(c2ccc(Cl)cc2)CC1	-	.	.	.	.	-
CS(=O)(=O)c1ccc(C(=O)OCC(=O)NC(=O)C2CCCCC2)cc1[N+](=O)[O-]	.	-	?	11µM	?	-
